Experimental data reported in ChEMBL document CHEMBL3988442, “University of Dundee, Small-Polar-MMV Screening Library” (2021).
In all, about 69,000 compounds went through this assay and about 950 (1.4%) showed an effect of 50% or more. Many of the other results were omitted from the sample, so strong results are more common in it than they were.

These compounds were tested on Mycobacterium tuberculosis (assay: Cornell M. t heat shock assay; further: in the data most compounds retested in dose-response had high values).
Assay type: functional, organism-based
Parameters: dose or concentration left out as unconfirmed

Compound | Percent Effect
CN(C)c1ncnc2c1CCN(CC1CCOC1)CC2.O=C(O)C(F)(F)F (stereo not given) | -1.073%
CSc1ccc(C(=O)N2CC(=O)N(CC(C)(C)C)CC(O)C2)cc1 (stereo not given) | 67.49%
CC(O)CNc1nc(-c2cccnc2)nc2c1CCC2 (stereo not given) | 6.387%
Cc1cnn(CC2CCCCN2CC(=O)Nc2nc(C)cs2)c1 (stereo not given) | 74.94%
CCn1c(NCc2ccccn2)nc2c(C)nn(C)c2c1=O | -10.12%
Cc1cc2c(=O)n3c(nc2s1)CCN(Cc1cnc(C)n1C)CC3.Cl | 0.614%
c1ccc2c(c1)CN(c1ncnc3sc4c(c13)CCNC4)CCO2 | 1.883%
Cc1cc(CN2CC[C@H]3C(=O)N(c4ccccc4)CCO[C@H]3C2)no1.O=C(O)C(F)(F)F | -6.692%
c1cc(CN(CCCn2ccnc2)Cc2ccoc2)ccn1 | 0.7312%
CC(C)CN1C[C@H]2CCN(Cc3cccnc3)CC[C@H]2S1(=O)=O.O=C(O)C(F)(F)F.O=C(O)C(F)(F)F | -7.462%
c1cnnc(NCC2CN(CCN3CCCCC3)CCO2)c1 (stereo not given) | 4.077%
c1ccc(OCc2ccncc2)c(CNC2CCc3ncnn3C2)c1 (stereo not given) | 14.47%
CN(Cc1cccc(F)c1)C(=O)CS(=O)(=O)Cc1c(Cl)cccc1Cl | 25.49%
CN1CCOCC2(CCCN(C(=O)Cc3ccncc3)C2)C1.O=C(O)C(F)(F)F (stereo not given) | -28.6%
CC(C)NC(=O)c1ccc2c(c1)C1(CCN(C(C)C)CC1)C(=O)N2.O=C(O)C(F)(F)F | -33.29%
CC(C)c1cc(N(C)Cc2cc(C3CC3)on2)n2nccc2n1 | 41.46%
CCc1nnc2n1CC(CNCC1CCCC1)CC2 (stereo not given) | -14.79%
Cc1cc(C)nc(N2CCCC(C(=O)Nc3n[nH]c(C(C)C)n3)C2)n1 (stereo not given) | 13.11%
Cc1[nH]c2ccccc2c1-c1ccnc(N[C@@H](C)CO)n1 | -31.62%
Cc1nnc(N2CC[C@H]3O[C@H](C(=O)NCc4ccccn4)CC[C@H]32)s1.O=C(O)C(F)(F)F.O=C(O)C(F)(F)F | -4.989%

Compound | Percent Effect
CNS(=O)(=O)CC(=O)N1CC2(CCCC2)c2c(F)cccc21 | 13.66%
Cc1cc2c(c(-c3c[nH]c(C)n3)c1)OC(CN)C2 (stereo not given) | 1.503%
CCNc1ncc(C(=O)N2CCOC(CCCc3ccccc3)C2)cn1 (stereo not given) | 13.88%
CNC(=O)[C@H]1C[C@@H]2CN(Cc3cccnc3OC)C[C@@H]2N1C(C)=O.O=C(O)C(F)(F)F.O=C(O)C(F)(F)F | -6.106%
Clc1ccc2cccnc2c1CN1CCCC1Cn1cncn1 (stereo not given) | 52.22%
O=C(O)C(F)(F)F.O=C(O)C(F)(F)F.O=C1CO[C@@H]2CN(CC3CCOCC3)C[C@H]2N1Cc1ccncc1 | -5.107%
CCc1cc(NCCc2cccnc2)n2nc(C)c(C)c2n1 | 66.22%
COc1c(C2CCCN2CC(=O)Nc2nc(C)cs2)c(C)nn1C (stereo not given) | 75.33%
CS(=O)(=O)Cc1ccc(Cl)cc1NCc1ccccc1F | 52.35%
Cc1nc2[nH]cnc(NCCN3CCOCC3)c-2n1 | -1.565%
Cc1nc(N2CCCC2)nc2c1CCN(Cc1nccn1C)CC2.O=C(O)C(F)(F)F | -10.58%
Cc1cccc(CN2CCc3nnc(CN4CCCC4=O)n3CC2)n1.O=C(O)C(F)(F)F | -34.57%
CC(C)Cc1cc(C(=O)NCC(O)CN2CCCCCC2)on1 (stereo not given) | -12.74%
Cc1cc(C)nc(N2CCCC(c3cccc(-n4ccnc4)n3)C2)n1 (stereo not given) | 68.58%
Cc1nc(C2(O)CCCNCC2)sc1CCOc1ccccc1Cl.Cl (stereo not given) | -14.1%
CN1Cc2ccccc2CC2(CCN(CCO)CC2)C1=O.O=C(O)C(F)(F)F | 19.63%
O=C(Nc1cccc(F)c1)NC1CCN(Cc2ccncc2)CC1 | -8.889%
CC(C)c1cc(C(=O)N2CCCC(n3cncn3)C2)n[nH]1 (stereo not given) | -20.76%
c1cnnc(N2CCCC2CNCc2nc(-c3ccco3)no2)c1 (stereo not given) | 13.72%
CCn1nc(C)c(CN(CCOC)Cc2ccccn2)c1C | -2.912%

Compound | Percent Effect
CN1CC(=O)N(c2ccccc2)CC12CCN(C(=O)c1cccs1)C2.O=C(O)C(F)(F)F (stereo not given) | -3.603%
O=C1N(Cc2ccc(F)c(F)c2)CCCC12CCN(C1CCCCC1)C2 (stereo not given) | 88.26%
O=C(Nc1ccccc1)[C@H]1C[C@@H]2CN(S(=O)(=O)C3CC3)C[C@H]1O2 | 2.732%
Cn1cc(CN2CCCC23CCN(C(=O)c2ccccn2)CC3)cn1.O=C(O)C(F)(F)F | -28.64%
O=C(O)C(F)(F)F.O=C(O)C(F)(F)F.O=C1COC2(CCN(Cc3ccncc3)CC2)CN1c1ccccc1 | -2.605%
CNC(=O)c1cc2c(nc1NCC1CC1)CCN(CC1CC1)CC2.O=C(O)C(F)(F)F.O=C(O)C(F)(F)F | -24.38%
CNS(=O)(=O)CCNc1cc(C)nc2cc(C)nn12 | 10.96%
O=c1[nH]c(-c2ccccn2)nc2c1CCN(Cc1cccc(O)c1)C2 | 53.42%
CN(Cc1cccc(F)c1)C(=O)CS(=O)(=O)Cc1ccc(Cl)c(Cl)c1 | 52.33%
CCOCC1CN(c2ccncn2)Cc2cnn(CC3CC3)c21.O=C(O)C(F)(F)F.O=C(O)C(F)(F)F (stereo not given) | -24.31%
COc1cccc(CN2C[C@@H]3COC[C@]3(CN3CCOCC3)C2)c1.O=C(O)C(F)(F)F.O=C(O)C(F)(F)F | -20.77%
CCOCCCn1c(NC(=O)c2ccc(C)nc2)nc2ccccc21 | 25.39%
COc1cccc(OC)c1CN1CC(O)CN(S(C)(=O)=O)CC1=O (stereo not given) | 55.83%
O=C(O)C(F)(F)F.O=C(c1ccc(F)cc1)N1C[C@H]2CCC[C@@]2(COCc2ccccn2)C1 | 7.203%
CN(C)C(=O)N1C[C@@H]2CC[C@H](C1)N(Cc1nnc(C3CC3)o1)C2 | 104.3%
COCCN1CCc2c(cnc(-c3ccoc3)c2C(=O)O)C1.O=C(O)C(F)(F)F | -43.35%
Cc1n[nH]c(C)c1CCC(=O)N[C@@H]1CCC[C@@H](Oc2ccccc2)[C@@H]1O | -15.12%
COCC(=O)N1CCCn2c(CN3CCOCC3)nnc2C1.O=C(O)C(F)(F)F | -20.35%
COCC1CN(c2ccc(C)nn2)Cc2cnn(C)c21.O=C(O)C(F)(F)F.O=C(O)C(F)(F)F (stereo not given) | 33.23%
CN(C)C(=O)N1CCC2(CCCN(Cc3cnn(C)c3)C2)C1.O=C(O)C(F)(F)F (stereo not given) | -9.776%
